Holding throughout (assay): NCI-60 one-dose screen, 48 h (100 = growth as untreated, 0 = no growth, -100 = all killed)
Common to all, as to conditions: 10 µM unless noted

Assay [1] concerns HL-60(TB) leukemia.
For assay [2], the system named is HT29 colon.
For assay [3], the system named is SNB-75 CNS.
Assay [4] deals with SNB-19 CNS.
For assay [5], the system named is U251 CNS.
For assay [6], the system named is PC-3 prostate.
Assay [7] concerns SK-MEL-5 melanoma.
In assay [8] the test system is UACC-62 melanoma.
Assay [9] has as its system LOX IMVI melanoma.
In assay [10] the test system is SK-MEL-28 melanoma.
Assay [11] relates to SK-MEL-2 melanoma.
The test system of assay [12] is EKVX NSCLC.
The test system of assay [13] is UO-31 renal.
Assay [14] has as its system TK-10 renal.
Assay [15] deals with ACHN renal.
Assay [16] has as its system CAKI-1 renal.
The test system of assay [17] is A498 renal.
In assay [18] the test system is CCRF-CEM leukemia.
For assay [19], the system named is SN12C renal.

Values joined by “and” are separate entries in the source; they are usually repeats but may differ in a detail not shown here. Equal values may be shown once. Compounds without any hit were thinned out: in the full panel of roughly 83,000, 20% have a hit.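 Single-dose data. Exposure time 48 hours. Values below 10 considered active.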 Active and inactive are the calls of the source.

In the case of `CC1CCNC(C)C1` (stereo not given), the growth in assay [1] is 113% (inactive).
Consider `C[C@]12CCc3sc(Nc4ccc(F)cc4F)nc3C1=CC[C@@H]1[C@@H]2CC[C@]2(C)C(=O)CC[C@@H]12`, for which the growth was 30.1% (inactive) in [2]; 69.4% (inactive) in assay [3]; 74.1% (inactive) in assay [4]; 40.7% (inactive) in [5]; 52.9% (inactive) in [6]; 76.9% (inactive) in assay [7]. The growth in assay [8] is 67.6% (inactive); in assay [9] it was -49.7% (active); in [10], 84.4% (inactive); in assay [11], 76.4% (inactive); in [12], 78.4% (inactive); in assay [13] it was 42.9% (inactive). Moreover, the growth in assay [14] was 50.2% (inactive); in [15], 37.7% (inactive); in assay [16] it was 38.4% (inactive); in assay [17] it was 77.8% (inactive); in assay [1], 21.4% (inactive); in assay [18], 10.1% (inactive).
For the molecule `O=c1c2ccccc2nc(-c2ccccc2Cl)n1-c1nnc(C(F)(F)F)s1`, the growth in assay [2] was 30.3% (inactive); in [3], 53.9% (inactive); in assay [4], 33.2% (inactive); in [5], 16.6% (inactive); in [6], 20% (inactive); in [7], 9.47% (active). For the same molecule, the growth in assay [8] is 10.3% (inactive); in assay [9], 31.3% (inactive); in assay [10] it was 30.2% (inactive); in [19] it was 21.9% (inactive); in [13], 19.4% (inactive); in assay [14] it was 42% (inactive). Further, the growth is 51.8% (inactive) in assay [15]; 3.51% (active) in [16]; -7.82% (active) in assay [17]; 1.24% (active) in [1]; 7.41% (active) in [18].
Turning to `N#Cc1ccc(Cl)cc1`, the growth was 84.4% (inactive) in [2]; 101% (inactive) in assay [3]; 108% (inactive) in assay [4]; 105% (inactive) in assay [5]; 129% (inactive) in assay [6]; 106% (inactive) in assay [7]. Besides, the growth in assay [8] is 104% (inactive); in assay [9], 106% (inactive); in [10], 117% (inactive); in assay [12], 117% (inactive); in assay [19], 107% (inactive); in [13] it was 94.6% (inactive). The growth in [14] was 60.3% (inactive); in assay [15], 102% (inactive); in assay [16] it was 111% (inactive); in [1] it was 83.9% (inactive); in assay [18] it was 99.5% (inactive).
`C[C@@]12CCCc3coc(c31)C(=O)c1cc3c(cc12)C(=O)C1=C(NCCS1(=O)=O)C3=O`: the growth in assay [2] is -4.92% (active); in assay [3], -87.5% (active); in assay [5], -61% (active); in assay [6], -6.62% (active); in assay [7], -98% (active); in [8], -68% (active). In addition, the growth is -42.7% (active) in [9]; -9.02% (active) in [10]; -41.3% (active) in [11]; 11.1% (inactive) in assay [12]; -79.3% (active) in assay [19]; 28.2% (inactive) in assay [14]. In addition, the growth was 30.6% (inactive) in assay [15]; 10.5% (inactive) in assay [16]; 35.3% (inactive) in [17]; -45% (active) in assay [1]; -28.7% (active) in [18].
For `O=S1(=O)OCCO1`, the growth in assay [2] was 107% (inactive); in assay [3], 90.5% (inactive); in [5], 105% (inactive); in [6] it was 99.9% (inactive); in assay [7], 101% (inactive); in assay [8], 87.4% (inactive). For the same molecule, the growth in assay [9] is 92.3% (inactive); in assay [10] it was 100% (inactive); in assay [11], 113% (inactive); in assay [12], 100% (inactive); in assay [19], 93.3% (inactive); in assay [14], 98.5% (inactive). Moreover, the growth in [15] is 99.2% (inactive); in assay [16] it was 89.5% (inactive); in assay [17], 99% (inactive); in [18], 94.6% (inactive).
On to `Oc1cc(N2CC2)c(O)cc1N1CC1`, for which the growth in assay [2] was 1.49% (active); in assay [4] it was 26.8% (inactive); in assay [5] it was -2.16% (active); in assay [6], 25% (inactive); in [7], -95% (active); in assay [8] it was -67.2% (active). Further, the growth was 1.44% (active) in [9]; -50.9% (active) in [10]; -37.5% (active) in [11]; 58.4% (inactive) in assay [12]; 12.7% (inactive) in [19]; -36.6% (active) in assay [13]. Further, the growth is -7.44% (active) in assay [14]; 2.38% (active) in assay [15]; -1.5% (active) in [16]; -75.2% (active) in assay [17]; 16.1% (inactive) in assay [1]; 24.7% (inactive) in [18].
`C=C1C(=O)OC2CC3(C)OC3C3OC3C3=CC(OC3=O)C12` (stereo not given): the growth is 98.2% (inactive) and 79.6% (inactive) in [2]; 87.7% (inactive) and 90.1% (inactive) in [3]; 104% (inactive) and 103% (inactive) in assay [4]; 103% (inactive) and 104% (inactive) in assay [5]; 106% (inactive) and 92.2% (inactive) in assay [6]; 109% (inactive) and 95% (inactive) in assay [7]. Further, the growth in assay [8] was 99.3% (inactive) and 82.7% (inactive); in assay [9] it was 93.1% (inactive) and 92% (inactive); in assay [10] it was 52.6% (inactive) and 73.8% (inactive); in [12], 111% (inactive); in assay [19], 100% (inactive) and 97.4% (inactive); in assay [13], 44.3% (inactive) and 44.2% (inactive). For the same molecule, the growth in assay [14] was 16.7% (inactive) and -22.5% (active); in assay [16], 4.76% (active) and 6.96% (active); in [17] it was 113% (inactive) and 106% (inactive); in [1] it was -17.4% (active) and 3.33% (active); in [18], -42.4% (active) and -54.4% (active).
`CC1=CC(=O)CCC12CCOC2=O` (stereo not given): the growth in [2] was 101% (inactive); in [3], 91.3% (inactive); in assay [5] it was 99.1% (inactive); in assay [6], 111% (inactive); in assay [7] it was 103% (inactive); in [8], 87% (inactive). Further, the growth in assay [9] is 95.6% (inactive); in [10], 95.9% (inactive); in assay [11], 125% (inactive); in assay [12] it was 91.4% (inactive); in assay [19], 95.2% (inactive); in [14], 92% (inactive). For the same molecule, the growth is 101% (inactive) in [15]; 91.3% (inactive) in assay [16]; 91.7% (inactive) in [17]; 86.5% (inactive) in assay [1]; 82.4% (inactive) in assay [18].
For `COC1C(O)CC(OC2CC(Oc3cc4cc5c(c(O)c4c(O)c3C)C(=O)[C@@H](OC3CC(OC4CC(OC6CC(C)(O)C(OC(C)=O)C(C)O6)C(O)C(C)O4)C(O)C(C)O3)[C@H]([C@H](OC)C(=O)[C@@H](O)[C@@H](C)O)C5)OC(C)C2OC(C)=O)OC1C` (stereo not given in full), the growth in assay [2] was -23.2% (active); in assay [3], -61.8% (active); in assay [4], 5.7% (active); in [5], 4.79% (active); in [6], -11.5% (active); in assay [7], -93.8% (active). In addition, the growth in [8] was -83% (active); in assay [9], 3.81% (active); in assay [11], -42.1% (active); in assay [12], -12.7% (active); in [13] it was -12.5% (active); in assay [14] it was 2.86% (active). Moreover, the growth is 2.04% (active) in assay [15], -25.9% (active) in assay [16], -23.8% (active) in [1] and -8.99% (active) in assay [18].
As to `O=C(CCCN1CCC2(CC1)C(=O)NCN2c1ccccc1)c1ccc(F)cc1`, the growth in assay [2] was 60.8% (inactive) and 21.9% (inactive); in assay [3] it was 109% (inactive) and 105% (inactive); in assay [4], 98.1% (inactive) and 66.6% (inactive); in assay [5] it was 98.6% (inactive) and 78.7% (inactive); in assay [6], 106% (inactive) and 77.6% (inactive); in [7] it was 56.9% (inactive) and -23.1% (active). The growth was 102% (inactive) and 65% (inactive) in assay [8]; 103% (inactive) and 67.8% (inactive) in [9]; 114% (inactive) and 120% (inactive) in assay [10]; 106% (inactive) and 78.5% (inactive) in assay [11]; 57.6% (inactive) and 80.6% (inactive) in [12]; 115% (inactive) and 99.1% (inactive) in assay [14]. Moreover, the growth in [15] was 20.3% (inactive); in [16], 91.6% (inactive) and 15.5% (inactive); in [17] it was 50.3% (inactive) and 30.6% (inactive); in assay [1], 100% (inactive) and 114% (inactive).

These data come from PubChem BioAssay (NCI).
